Assay results published in PubChem BioAssay AID2507 (National Center for Advancing Translational Sciences (NCATS), 2010).
Results filed as inconclusive are left out. The source made the active and inactive calls. Calls follow the shape of the dose curve; as a rule, active = well fitted inhibition curve with a large enough effect; inconclusive = small, poorly fitted or top-dose-only effect, or effect the other way; inactive = flat fitted curve, though single readings scatter.

Experiment: Secondary Assay for General miRNAs Modulators and/or Inhibitors/Activators of miR-21: miR-30 Firefly Luciferase Assay
Details: HeLa miR-30 FLuc reporter, luminescence, 48 h; series mostly up to 38.3 µM; activity change, negative = inhibition: at the top concentration
From the text: MLSCN Grant: 1 R21 NS059478-01 Assay Provider: Qihong Huang, The Wistar Institute NCGC Assay Overview: MicroRNAs (miRNAs) are endogenously encoded small (~20-25 nucleotides), nonprotein-coding RNAs that are involved in post-transcriptional repression of target messenger RNAs (mRNAs) (Le and Hannon, 2004). Estimated to be involved in the regulation of 30% of all protein-coding mRNAs (Filipowicz et al., 2008), miRNAs play a significant role in many biological processes including cellular differentiation and tissue development (Ghildiyal and Zamore, 2009). […] Compounds active in the miR-21 FLuc assay were clustered using Leadscope and active chemical series were prioritized based on chemical properties, potential for medicinal chemistry optimization, and SAR. Within each chemical series, representative compounds were re-acquired to test for activity in a secondary assay based on the quality of their CRC, efficacy, and potency. The secondary assay to determine if compounds active in the miR-21 FLuc assay were potentially specific for miR-21 and were not general modulators of the miRNA pathway was another cell-based FLuc reporter gene assay, this time targeting miR-30. Compounds found active in both the miR-21 FLuc and miR-30 FLuc assays are not considered miR-21 specific compounds, and may be general miRNA modulators.
NCGC Assay Protocol Summary: Reagents: HeLa cells stably expressing firefly luciferase (FLuc) under the control of a CMV promoter (upstream) and a miR-30 binding sequence directly downstream of the gene. These cells also stably express miR-30. Control compounds used were compound C3 (provided by collaborator), N6-phenyladenosine (MP Biomedicals, 0215379625), and DMSO. Assay Summary: 6uL of HeLa miR-30-FLuc cells in assay buffer (DMEM, Invitrogen #21063-029; 10% FBS, HyClone #SH30071.03) were dispensed at 1000cells/well (1.7 x 10^5 cells/mL) into Greiner solid-white TC-treated 1536-well plates using a Multidrop Combi (Thermo Fisher Scientific). Plates were incubated for one hour at 37 degree Celsius, 95% humidity, 5% CO2. These assay plates were then treated with 23nL of compound or DMSO using a Kalypsys pin tool, which allows for delivery of a 24-point titration of each compound to the assay plate, with a final compound concentration ranging from approximately 40uM to 5pM. Assay plates were then incubated for 48 hours. After incubation, plates were allowed to come to RT for one hour prior to delivery of 3uL of 3X luciferase detection reagent. After a 15 minute incubation to allow for cell lysis, luciferase activity was measured using a ViewLux CCD imager (PerkinElmer), with an average exposure time of 2-12 seconds. Keywords: NIH Roadmap, MLPCN, MLSMR, qHTS, miR-21, miR-30, microRNA, firefly luciferase, FLuc.

Potency, active:
COc1ccccc1NC(=O)CSc1nnc(-c2ccccn2)o1 5.04 µM, Cc1ccc(-n2nnc(-c3nc(-c4cccs4)no3)c2N)cc1C 2.52 µM, Cc1ccc(SCC(=O)Nc2ccc3oc(-c4ccc(F)cc4)nc3c2)cc1 11.3 µM, CSc1nsc(SCC(=O)Nc2ccc(F)cc2F)n1 12.6 µM, Clc1ccc(-n2ncc3c(NCc4ccccn4)ncnc32)cc1 12.6 µM, CC(C)C(=O)Nc1nc2c(s1)CC(C(C)(C)C)CC2 (stereo not given) 0.895 µM, COc1ccc(-c2nc(SCc3ccccc3)n(S(C)(=O)=O)n2)cc1 11.3 µM, COCC(=O)Nc1c(C(=O)Nc2ccc3c(c2)OCCO3)oc2ccccc12 0.634 µM, COc1ccc(NC(=O)CSc2nnc(-c3cccs3)o2)cc1 3.56 µM, N#Cc1cc2cc3c(cc2nc1SCC(=O)N1CCOCC1)OCO3 0.798 µM, COc1ccc(OCC(=O)Nc2cc(-c3nc4ccccc4s3)ccc2C)cc1 4.49 µM, COc1ccc(OCC(=O)Nc2ccc(-c3nc4cc(C)c(C)cc4o3)cc2)cc1 0.798 µM, Cc1cccc(-c2nnc(SCC(=O)Nc3ccc(C)c(C)c3)o2)c1 3.18 µM, COc1ccc(NCc2cccn2-c2nnc(N3CCC(C)CC3)s2)c(OC)c1 1.79 µM, COc1ccc(-c2csc(NC(=O)COC(=O)c3ccc(Br)o3)n2)cc1 2.25 µM, O=C(CSc1nnc(-c2ccc(O)cc2)o1)Nc1ccccc1Br 1.13 µM, Cc1ccc(CNc2nc(-c3ccco3)nn2S(C)(=O)=O)cc1 2.83 µM, CCc1ccc2oc(C(=O)Nc3nonc3CC)c(C)c2c1 3.56 µM, O=C(CSc1nnc(-c2ccc(C(F)(F)F)cn2)o1)Nc1cccc(Cl)c1 2.83 µM, Cc1nnc(SCc2nc(N)nc(Nc3ccccc3)n2)s1 22.5 µM, Cc1ccc(CNc2nc3nc(C)c(Cl)c(C)n3n2)cc1 6.34 µM, COc1ccc(-c2nnc(SCC(=O)Nc3cccc(F)c3)s2)cc1 8.95 µM, CCc1nonc1NC(=O)c1oc2ccccc2c1C 12.6 µM, CS(=O)(=O)n1nc(-c2ccc(Cl)cc2)nc1SCc1ccccc1 10 µM, COc1cc(-c2nc3cnccn3c2Nc2ccc(C(C)C)cc2)ccc1O 2.25 µM, O=C(CSc1nnc(-c2ccc(Cl)cc2)o1)Nc1ccc(F)cc1 3.18 µM, Cc1c(-c2nsc(NC(=O)c3cccs3)n2)nnn1-c1ccc(F)cc1 0.895 µM, NC(=O)c1ccccc1NC(=O)c1ccc(-c2ccc(Br)cc2)o1 1.13 µM, CCc1cccc(-n2nnc(-c3nsc(NC(=O)c4cccs4)n3)c2C)c1 7.11 µM, Cc1cc(C)n2c(SCc3ccccc3Cl)nnc2n1 14.2 µM, O=C(CSc1nnc(-c2ccccn2)o1)Nc1cccc(Cl)c1 1.13 µM, Cc1ccc(-c2nc(NCc3ccco3)n(S(C)(=O)=O)n2)cc1 11.3 µM

Activity change, negative = inhibition, inactive:
CCC(=O)n1nc(-c2cccnc2)nc1NCc1ccc(F)cc1 29.6%, Cc1ccccc1OCCn1cnc2c(N)ncnc21 -28.9%, COc1ccc(-n2nnc(-c3nc(-c4cccs4)no3)c2N)cc1OC -14.2%, Cc1cc(C)cc(NC(=O)CSc2nnc(CNC(=O)c3ccco3)o2)c1 4.57%, Nc1c(-c2nc(-c3ccncc3)no2)nnn1CC(=O)Nc1ccccc1 -3.22%, CCS(=O)(=O)n1nc(-c2ccccc2)nc1NCc1ccco1 -29.2%, O=C(CSc1nnc(-c2ccncc2)o1)Nc1nncs1 0.64%, Cc1ccc(NC(=O)Cn2nnc(-c3nc(-c4ccc(Cl)cc4)no3)c2N)cc1C -16.2%
